Most compounds without a hit are left out; they make up all but 21% or so of the library.
CHX counter = Cycloheximide Counterscreen for Small Molecule Inhibitors of Shiga Toxin | max response, % | hit rate 12% among 300,000 | cell reporter, cycloheximide protein synthesis inhibition counterscreen; in the data active = max response mostly above about 13%, no sharp cut-off; inactive = mostly below about 14%; also: read at 38.3 µM for the half of the compounds with a filed dose
Shiga inhibitor = A qHTS for Small Molecule Inhibitors of Shiga Toxin; inhibition, % at 38.7 µM; Vero cells, Shiga toxin protein synthesis inhibition reporter; hit rate 9.2% among 290,000; in the data active = inhibition mostly above about 28%, no sharp cut-off; inactive = mostly below about 43%
Pf growth 96h = Primary qHTS for delayed death inhibitors of the malarial parasite plastid, 96 hour incubation; P. falciparum luciferase reporter growth, 96 h; Potency, µM (series often up to 28.7 µM), actives largely listed as inhibitors; hit rate 6.9% among 320,000
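Erythrocytes infected with luciferase-expressing P. falciparum were dispensed at 2% hematocrit and 0.05% parasitemia (final), then incubated with compounds 96 hours at 37 C in 5% CO2. Luminescence after detection reagent addition reported growth.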
Pf growth 48h = Primary qHTS for delayed death inhibitors of the malarial parasite plastid, 48 hour incubation. AID 504832, 2011. P. falciparum luciferase growth in erythrocytes, 48 h. hit rate 5.9% among 310,000. Potency, µM (doses to about 28.7 µM), most hits filed as inhibitors
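Luciferase-expressing parasites in RBCs, 2% Hct / 0.1% parasitemia final; RPMI 1640 + 0.5% Albumax; 37 C, 5% CO2, one generation; luminescence read-out, lower signal = inhibition.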
NS1 function inh = qHTS Assay for Inhibitors of Influenza NS1 Protein Function | Potency, µM (series often up to 46.1 µM) | hit rate 0.4% among 270,000; calls by dose curve; also: actives are rising curves; nearly all actives have a fitted effect of over 50% in size
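Recovery from NS1-induced slow growth read by OD600 in budding yeast switched to galactose assay medium (pH 6.0, -URA) at 1:100 dilution. Compound 23 nl per well; the matching strain lacking NS1 serves as control.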
A number is an active result; n = inactive; u = inconclusive; x = no result shown; + = active, no number; [ ] = dose if it differs, or a comment. Unless noted, calls follow the shape of the dose curve; as a rule, active = well fitted inhibition curve with a large enough effect; inconclusive = small, poorly fitted or top-dose-only effect, or another doubt; inactive = no such curve, though single readings can be large or run the other way.

SMILES | CHX counter | Shiga inhibitor | Pf growth 96h | Pf growth 48h | NS1 function inh
O=C(O)CN(c1ccccc1[N+](=O)[O-])S(=O)(=O)c1ccccc1 | n | n | n | n | n
O=C(N/N=C/c1cc(Br)c(O)c(Br)c1)C1CC1 | n | n | n | n | n
Cc1cc(C)c(COc2ccc(/C=N/n3c(C)n[nH]c3=S)cc2)c(C)c1 | n | 30 | n | 12µM | n
CN1Cc2sc(NC(=S)NC(=O)c3ccccc3)c(C#N)c2CC1(C)C | 47 | n | n | n | n
COc1ccc(C(=O)N/N=C/c2ccc(OC(=O)c3ccccc3)cc2)cc1 | n | n | n | n | n
Cc1ccc(OCc2nnc(N)s2)cc1C | 21 | 59 | n | n | n
O=C(Nc1cccc(-c2cn3c(n2)SCC3)c1)c1ccc2c(c1)OCO2 | n | 116 | n | n | x
COc1cccc(C2=CC(c3cccc(OC)c3OC)n3nnnc3N2)c1 (stereo not given) | 30 | 41 | u | n | n
COc1ccc(-c2nn(-c3ccccc3)cc2C(=O)NC2CC2)cc1 | x | x | u | n | x
O=C(COC(=O)c1cc(S(=O)(=O)N2CCCC2)ccc1O)NCCc1ccccc1 | x | x | n | n | x
O=C(NC(=S)NC(c1ccccc1)c1ccncc1)c1ccccc1 (stereo not given) | n | n | 9.3µM | u | n
CCn1nnc(NC(=O)c2sc3ccccc3c2Cl)n1 | 42 | 66 | n | n | n
CN(C)S(=O)(=O)c1ccc(Cl)c(C(=O)Nc2nc3ccccc3[nH]2)c1 | n | n | u | n | x
CCOc1ccccc1CN1CCNC(=O)C1CC(=O)N(C)Cc1cnccn1 (stereo not given) | n | n | u | n | n
Clc1ccccc1CONc1ncnc2nonc12 | 31 | + | n | n | n
COCCOC(=O)c1[nH]c2c(c1C)C(=O)CC(c1ccccc1)C2 (stereo not given) | n | n | u | u | n
N#C/C(=C\c1ccc[nH]1)C(=O)Nc1ccccc1F | 34 | 74 | n | n | n
COC(=O)c1cc(C)sc1NC(=O)c1ccco1 | n | n | n | n | n
CCc1cccc(CC)c1NC(=O)CCCSc1nc2ccccc2s1 | n | n | u | u | n
COc1ccccc1N(C)S(=O)(=O)c1ccc(C(=O)NCC2CCCCC2)cc1 | x | x | u | 13µM | x
COc1ccc(-c2nc(CCNC(=O)c3ccco3)cs2)cc1OC | n | n | u | u | u
O=C(CCN1C(=O)/C(=C/c2ccccc2F)SC1=S)NCCCN1CCOCC1 | n | n | n | u | n
Cc1ccc2[nH]c(=O)c(C(c3nnnn3C(C)(C)C)N(Cc3ccco3)CC3CCCO3)cc2c1 (stereo not given) | n | n | u | 6.6µM | n
S=C(NCCN(C1CCCCC1)C1CCCC1)Nc1cccc(Cl)c1 | n | n | n | 2.9µM | n
Cc1cc(NC(=O)C2CC(=O)N(c3ccc(Cl)cc3)C2)no1 (stereo not given) | n | n | n | n | n
SMILES | CHX counter | Shiga inhibitor | Pf growth 96h | Pf growth 48h | NS1 function inh
CCCCOc1ccc(C(=O)OCC(=O)N2CCOCC2)cc1 | n | n | n | n | n
COc1ccc(OCc2cc(C(=O)NCC(C)(C)N3CCOCC3)no2)c(Cl)c1 | n | 36.1 | n | u | n
CCOc1ccc(/C=N/N2C(C)CCCC2C)cc1 (stereo not given) | 37 | n | n | n | n
O=C(O)c1ccc(NCCc2ccc(Cl)cc2)c([N+](=O)[O-])c1 | n | n | u | n | x
CCOC(=O)c1nn(-c2ccccc2)c(=O)cc1SC1CCCCC1 | n | n | n | n | n
CN(c1ncc(C(F)(F)F)cc1Cl)N1C(=O)c2cccc([N+](=O)[O-])c2C1=O | n | n | n | n | n
O=C(c1ccc([N+](=O)[O-])o1)N1CCN(c2nc3ccc(F)cc3s2)CC1 | x | x | 1.2µM | 2.3µM | x
O=C(NCCCn1ccnc1)C1CCN(S(=O)(=O)c2ccc(F)cc2)CC1 | n | n | n | n | n
CCN(CC)S(=O)(=O)c1cccc(C(=O)OCc2cc(=O)n3nc(C)sc3n2)c1 | n | n | 5.22µM | n | n
COC(=O)Cn1ncc2c(C)n(Cc3ccccc3)c(C)c2c1=O | 39 | 74 | n | n | n
CCOC(=O)c1cnn(-c2c(Cc3ccccc3)c(C)nc3c(-c4ccccc4)c(C)nn23)c1N | n | n | x | 11.7µM | n
CCOC(=O)CCC(=O)NNC(=O)COc1ccc(C(C)C)cc1Br | n | n | n[5.75 µM] | n | n
CCN1C(=O)C(CC(=O)Nc2c(C)cccc2C)Nc2cc(S(=O)(=O)N(C)C)ccc21 (stereo not given) | n | n | n[5.75 µM] | u | x
COc1cccc(N2C(=O)NC(=O)/C(=C/c3ccc([N+](=O)[O-])s3)C2=O)c1 | n | n | n | n | n
NS(=O)(=O)c1ccc(CCNC(=O)c2cnc(Cl)c(Cl)c2)cc1 | n | n | n | n | n
CS(=O)(=O)c1ccc2nc(NC(=O)c3ccc(N4C(=O)CCC4=O)cc3)sc2c1 | n | n | n | n | n
COc1ccc2[nH]c3c(=O)n(CCCCC(=O)NCCC(C)C)c(=S)[nH]c3c2c1 | n | n | 5.2µM | u | x
COc1ccc(N2CCN(c3c(S(=O)(=O)c4ccccc4)cnc4ccc(OC)cc34)CC2)cc1 | n | n | 4.15µM | 8.28µM | u
CCN(CC)S(=O)(=O)c1ccc2c(c1)nc(CCC(=O)Nc1ccc(N3CCOCC3)cc1)n2C | n | n | u | 15µM | x
CCOC(=O)/C(=N\Nc1ccccc1Cl)N1CCN(c2ccccc2OC)CC1 | n | n | u | u | x
Cc1cc(NC(=O)/C=C/c2ccccc2Cl)no1 | 23 | 67 | u | u | n
O=C(Nc1ccccc1N1CCOCC1)c1cccs1 | n | n | u | n | n
CC(=O)c1cccc(NC(=O)NCc2ccc3c(c2)OCO3)c1 | n | n | 3.7µM | n | n
O=C(Nc1cccc(O)c1)c1cc(-c2ccccc2Cl)on1 | n | n | n | n | n
CCOC(=O)c1cc(NC(=O)C2C3C=CC(O3)C2C(=O)O)cc(C(=O)OCC)c1 (stereo not given) | n | n | 12µM | u | n
SMILES | CHX counter | Shiga inhibitor | Pf growth 96h | Pf growth 48h | NS1 function inh
Cc1nc(-c2cccc(NC(=O)Cc3ccccc3)c2)cs1 | 32.1 | n | n | n | x
COCc1nnc(NS(=O)(=O)c2ccccc2)s1 | n | n | 1µM | n | n
Cc1ccc(C(=O)NC(=S)NNS(=O)(=O)c2ccccc2)cc1 | n | n | u | n | n
CC(C)c1ccc(/C=C(\NC(=O)c2ccccc2)C(=O)NCCN2CCOCC2)cc1 | n | n | u | n | n
CCOc1ccc2nc(CN3CCN(Cc4ccsc4)C(CCO)C3)ccc2c1 (stereo not given) | n | n | n | u | n
COc1cccc(-c2nnc(SCc3ccccn3)n2C)c1 | 16.6 | n | x | n | n
CC1CC(C)CN(S(=O)(=O)c2ccc(C(=O)Nc3nnc(-c4cccs4)o3)cc2)C1 (stereo not given) | n | n | n | u | n
O=C1/C(=C/c2cccc(Br)c2)SC(=S)N1CCC(=O)N(CCO)c1ccccc1 | n | n | n | n | n
CC(C)OC(=O)COc1cc(O)c2c(=O)cc(-c3ccccc3)oc2c1 | n | n | n | n | n

Assay outcomes deposited in PubChem BioAssay by National Center for Advancing Translational Sciences (NCATS).
